Test results as given in the supplement of paper PMC10849652.
About 8,800 targets were measured; listed, in parts, are those with a hit and a random draw of the rest. About 0.5% of all pairs of compound and target were hits.

Legend:
Assay in all cases: log2 fold change, soluble protein after heating vs DMSO (PISA); higher = thermal stabilisation; K562 lysate, 10 uM; active = over 0.2 and 3.5 SD of the protein, either way, in both replicates (recomputed)
quisinostat = compound: Cn1cc(CNCC2CCN(c3ncc(C(=O)NO)cn3)CC2)c2ccccc21 [quisinostat]
Procedure, shortened: (§1)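 The values are log-two fold changes in thermal stability compared with solvent controls and come from duplicates. They were obtained by TMTpro 16plex LC-MS/MS, with channel sums equalised, on the supernatant after 21,000xg for 90 min. That supernatant came from crude K562 extract at 1 mg/mL protein treated with 10 μM compound for 30 min, heated for 3 min across 48°C-58°C, pooled and brought to 0.5% NP-40 at 4°C.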

[1] = compound: NC(=O)Nc1cc(-c2cccc(F)c2)sc1C(=O)N[C@H]1CCCNC1
Procedure, shortened: as §1

[2] = compound: NC(=O)c1cnc(N[C@@H]2CCCC[C@@H]2N)nc1Nc1cccc(-n2nccn2)c1
Procedure, shortened: as §1

[3] = compound: NC1(c2ccc(-c3nc4ccn5c(=O)[nH]nc5c4cc3-c3ccccc3)cc2)CCC1
Procedure, shortened: as §1

dasatinib = compound: Cc1nc(Nc2ncc(C(=O)Nc3c(C)cccc3Cl)s2)cc(N2CCN(CCO)CC2)n1 [dasatinib]
Procedure, shortened: as §1

[4] = compound: Cn1cc(-c2ccc3c(c2)CCN3C(=O)Cc2cccc(C(F)(F)F)c2)c2c(N)ncnc21
Procedure, shortened: as §1

Measured: log2 fold change

MAP3K4 isoform 2 (UniProt Q9Y6R4)
inactive: quisinostat 0.009 | [1] 0.112

MAPK7 (UniProt Q13164)
Sequence of UniProt Q13164 (Q13164 whole entry, looked up): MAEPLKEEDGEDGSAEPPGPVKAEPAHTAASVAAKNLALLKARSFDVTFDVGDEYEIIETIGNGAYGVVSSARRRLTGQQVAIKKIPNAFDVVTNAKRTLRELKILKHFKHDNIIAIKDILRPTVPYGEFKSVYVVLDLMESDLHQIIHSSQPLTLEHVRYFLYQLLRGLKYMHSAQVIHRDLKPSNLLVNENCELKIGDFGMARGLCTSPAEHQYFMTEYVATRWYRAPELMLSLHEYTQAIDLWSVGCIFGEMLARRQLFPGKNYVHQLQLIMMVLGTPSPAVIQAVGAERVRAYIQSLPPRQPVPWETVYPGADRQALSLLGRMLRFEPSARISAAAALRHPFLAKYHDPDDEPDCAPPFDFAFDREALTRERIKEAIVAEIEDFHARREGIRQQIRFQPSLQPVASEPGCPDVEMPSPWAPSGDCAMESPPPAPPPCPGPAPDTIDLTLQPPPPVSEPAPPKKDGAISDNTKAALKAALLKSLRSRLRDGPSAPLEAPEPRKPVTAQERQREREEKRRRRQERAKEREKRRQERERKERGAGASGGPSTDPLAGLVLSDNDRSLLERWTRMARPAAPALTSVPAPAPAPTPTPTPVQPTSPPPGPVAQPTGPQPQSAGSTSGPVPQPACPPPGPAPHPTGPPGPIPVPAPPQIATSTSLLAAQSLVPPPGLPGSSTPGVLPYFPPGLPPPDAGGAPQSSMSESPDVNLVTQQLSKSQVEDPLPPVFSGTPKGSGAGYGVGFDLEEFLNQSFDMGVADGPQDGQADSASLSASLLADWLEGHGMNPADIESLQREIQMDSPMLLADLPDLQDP
inactive: quisinostat -0.156 | [1] -0.044 | [2] 0.028 | [3] 0.011

KRAS isoform 2 (UniProt P01116)
Sequence of UniProt P01116 (P01116 whole entry, looked up): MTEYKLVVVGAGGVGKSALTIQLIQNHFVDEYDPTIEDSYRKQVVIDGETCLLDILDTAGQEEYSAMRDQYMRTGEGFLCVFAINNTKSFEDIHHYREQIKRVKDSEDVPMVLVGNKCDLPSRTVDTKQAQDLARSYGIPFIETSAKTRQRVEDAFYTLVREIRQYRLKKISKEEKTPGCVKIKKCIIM
inactive: dasatinib -0.029 | [4] -0.025 | quisinostat 0.018 | [1] 0.001 | [2] -0.046 | [3] 0.036

KIF18B (UniProt Q86Y91)
Sequence of UniProt Q86Y91 (Q86Y91 whole entry, looked up): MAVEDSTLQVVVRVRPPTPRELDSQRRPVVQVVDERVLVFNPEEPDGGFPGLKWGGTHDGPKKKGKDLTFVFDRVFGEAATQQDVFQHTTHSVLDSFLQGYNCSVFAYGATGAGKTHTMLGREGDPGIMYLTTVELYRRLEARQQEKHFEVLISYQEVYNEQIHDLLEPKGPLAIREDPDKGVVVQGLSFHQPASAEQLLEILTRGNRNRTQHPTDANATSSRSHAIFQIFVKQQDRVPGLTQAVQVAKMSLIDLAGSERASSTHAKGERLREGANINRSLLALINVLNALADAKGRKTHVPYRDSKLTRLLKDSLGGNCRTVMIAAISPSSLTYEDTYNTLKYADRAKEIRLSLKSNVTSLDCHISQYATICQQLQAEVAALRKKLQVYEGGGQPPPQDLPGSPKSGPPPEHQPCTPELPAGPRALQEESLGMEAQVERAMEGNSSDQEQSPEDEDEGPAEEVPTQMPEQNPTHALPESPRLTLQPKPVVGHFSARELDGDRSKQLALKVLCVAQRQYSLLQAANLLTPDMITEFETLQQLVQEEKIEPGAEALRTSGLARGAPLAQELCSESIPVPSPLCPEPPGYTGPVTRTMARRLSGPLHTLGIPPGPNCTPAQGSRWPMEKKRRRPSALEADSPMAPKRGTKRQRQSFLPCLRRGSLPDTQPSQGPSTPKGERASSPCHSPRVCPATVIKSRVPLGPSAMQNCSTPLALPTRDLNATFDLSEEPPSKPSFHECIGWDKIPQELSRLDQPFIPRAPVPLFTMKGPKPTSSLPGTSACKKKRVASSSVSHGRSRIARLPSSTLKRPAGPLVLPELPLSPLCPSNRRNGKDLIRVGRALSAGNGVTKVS
inactive: dasatinib 0.073 | [4] 0.076 | quisinostat -0.025 | [1] 0.17 | [2] 0.025

MEGF8 (UniProt Q7Z7M0)
inactive: dasatinib -0.059 | [4] -0.003 | quisinostat 0.047 | [1] -0.073 | [3] -0.073

LRRIQ1 (UniProt Q96JM4)
Sequence of UniProt Q96JM4 (Q96JM4 whole entry, looked up): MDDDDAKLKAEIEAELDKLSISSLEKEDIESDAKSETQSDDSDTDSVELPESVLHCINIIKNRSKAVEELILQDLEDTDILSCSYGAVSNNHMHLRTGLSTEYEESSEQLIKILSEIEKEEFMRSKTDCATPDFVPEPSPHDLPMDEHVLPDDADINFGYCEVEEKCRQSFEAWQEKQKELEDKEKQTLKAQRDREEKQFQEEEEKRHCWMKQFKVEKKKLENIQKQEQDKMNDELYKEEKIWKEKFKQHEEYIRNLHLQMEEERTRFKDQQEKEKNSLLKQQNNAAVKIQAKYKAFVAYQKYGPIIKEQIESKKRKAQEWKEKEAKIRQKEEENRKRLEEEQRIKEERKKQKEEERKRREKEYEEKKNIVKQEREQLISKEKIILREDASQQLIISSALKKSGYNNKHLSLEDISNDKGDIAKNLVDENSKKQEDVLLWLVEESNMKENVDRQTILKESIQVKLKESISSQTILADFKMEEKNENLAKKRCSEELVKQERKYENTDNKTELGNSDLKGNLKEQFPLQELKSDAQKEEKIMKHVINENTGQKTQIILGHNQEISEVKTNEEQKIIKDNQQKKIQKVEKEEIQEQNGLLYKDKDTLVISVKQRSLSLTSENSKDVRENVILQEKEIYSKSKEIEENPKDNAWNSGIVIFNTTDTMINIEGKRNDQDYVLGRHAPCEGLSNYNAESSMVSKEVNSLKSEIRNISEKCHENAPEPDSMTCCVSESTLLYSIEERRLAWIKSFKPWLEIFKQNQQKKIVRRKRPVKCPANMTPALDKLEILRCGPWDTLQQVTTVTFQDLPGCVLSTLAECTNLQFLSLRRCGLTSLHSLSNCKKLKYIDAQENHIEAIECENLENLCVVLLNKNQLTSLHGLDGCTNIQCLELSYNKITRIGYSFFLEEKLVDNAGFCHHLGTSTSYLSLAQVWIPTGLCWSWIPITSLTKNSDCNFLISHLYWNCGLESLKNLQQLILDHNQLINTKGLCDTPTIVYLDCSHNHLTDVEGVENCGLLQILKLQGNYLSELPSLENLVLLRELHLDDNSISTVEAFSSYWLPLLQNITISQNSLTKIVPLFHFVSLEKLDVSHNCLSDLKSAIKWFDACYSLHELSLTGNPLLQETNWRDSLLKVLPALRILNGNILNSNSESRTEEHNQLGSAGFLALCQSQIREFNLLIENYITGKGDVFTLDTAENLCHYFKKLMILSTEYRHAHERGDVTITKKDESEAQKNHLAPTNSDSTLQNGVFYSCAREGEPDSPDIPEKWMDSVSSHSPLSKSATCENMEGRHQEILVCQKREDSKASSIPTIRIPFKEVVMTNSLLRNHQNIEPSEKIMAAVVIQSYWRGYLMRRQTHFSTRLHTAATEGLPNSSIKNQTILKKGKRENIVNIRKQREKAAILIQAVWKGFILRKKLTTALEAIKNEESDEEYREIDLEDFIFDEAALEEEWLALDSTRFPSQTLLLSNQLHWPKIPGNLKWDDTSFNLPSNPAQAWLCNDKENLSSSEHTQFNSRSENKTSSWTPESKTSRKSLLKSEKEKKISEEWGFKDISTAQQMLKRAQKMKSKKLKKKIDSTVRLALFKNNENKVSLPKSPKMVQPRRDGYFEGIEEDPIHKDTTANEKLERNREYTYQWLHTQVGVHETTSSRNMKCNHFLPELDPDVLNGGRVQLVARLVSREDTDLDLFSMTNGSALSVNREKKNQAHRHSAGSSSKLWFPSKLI
inactive: quisinostat -0.518 | [1] 0.242 | [2] 0.019
